# Laboratory results: PubChem BioAssay AID1159580 (chemical genetic matrix, 2015)
# The whole screen tested about 5,500 compounds, of which about 2,000 (36%) were called active. Roughly 18% stayed inconclusive and do not appear here. The list shows a part of the results. Values without a mark were called inactive. Cut-off read from the data, not from the text of the source: active = normalized growth mostly below about 0.91 (no sharp cut-off); inconclusive = no clear call, values can overlap the other calls; inactive = mostly above about 0.92.
# Assay: chemical genetic growth profiling, strain panel (AID 1159580);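 note: tested at 20 µM; growth read once vehicle control cultures reached saturation at 30 °C; 1 = growth at the plate median or of vehicle wells; lower values mean less growth of the strain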
# Conditions: S. cerevisiae deletion strains, growth OD
structure (smiles),measurement,setting,value
COc1ccc(-c2cc(=O)c3c(O)cc(OC)c(OC)c3o2)c(OC)c1,normalized growth,"locus YAL021C, strain ccr4, stronger effect = lower value",0.977
same,normalized growth,"locus YAL026C, strain drs2, stronger effect = lower value",1.02
same,normalized growth,"locus YAL030W, strain snc1, stronger effect = lower value",1.02
same,normalized growth,"locus YBL061C, strain skt5, stronger effect = lower value",0.997
same,normalized growth,"locus YBR009C, strain hhf1, stronger effect = lower value",0.964
same,normalized growth,"locus YBR023C, strain chs3, stronger effect = lower value",0.989
same,normalized growth,"locus YBR171W, strain sec66, stronger effect = lower value",1.04
same,normalized growth,"locus YBR231C, strain swc5, stronger effect = lower value",0.966
same,normalized growth,"locus YBR279W, strain paf1, stronger effect = lower value",1.01
same,normalized growth,"locus YCL011C, strain gbp2, stronger effect = lower value",1.01
same,normalized growth,"locus YCL016C, strain dcc1, stronger effect = lower value",1
same,normalized growth,"locus YCL061C, strain MRC1, stronger effect = lower value",1.03
same,normalized growth,"locus YCL069W, strain vba3, stronger effect = lower value",1.04
same,normalized growth,"locus YCR088W, strain abp1, stronger effect = lower value",1.03
same,normalized growth,"locus YDL005C, strain med2, stronger effect = lower value",1.02
same,normalized growth,"locus YDL040C, strain nat1, stronger effect = lower value",1.02
same,normalized growth,"locus YDR001C, strain nth1, stronger effect = lower value",1.04
same,normalized growth,"locus YDR069C, strain doa4, stronger effect = lower value",0.97
same,normalized growth,"locus YDR137W, strain rgp1, stronger effect = lower value",0.943
same,normalized growth,"locus YDR159W, strain sac3, stronger effect = lower value",1.02
same,normalized growth,"locus YDR195W, strain ref2",1.07
same,normalized growth,"locus YDR297W, strain sur2, stronger effect = lower value",1.02
same,normalized growth,"locus YDR334W, strain swr1, stronger effect = lower value",1.05
same,normalized growth,"locus YDR335W, strain msn5, stronger effect = lower value",1.03
same,normalized growth,"locus YDR392W, strain spt3, stronger effect = lower value",0.846
same,normalized growth,"locus YEL003W, strain gim4, stronger effect = lower value",1.01
same,normalized growth,"locus YEL037C, strain rad23, stronger effect = lower value",1.1 [resistant] (active)
same,normalized growth,"locus YEL061C, strain CIN8 (second series), stronger effect = lower value",1.04
same,normalized growth,"locus YER015W, strain faa2, stronger effect = lower value",0.971
same,normalized growth,"locus YER016W, strain bim1, stronger effect = lower value",1.02
same,normalized growth,"locus YER111C, strain swi4, stronger effect = lower value",1.05
same,normalized growth,"locus YER155C, strain BEM2 (second series), stronger effect = lower value",0.956
same,normalized growth,"locus YFR010W, strain ubp6, stronger effect = lower value",1
same,normalized growth,"locus YGL167C, strain pmr1, stronger effect = lower value",0.998
same,normalized growth,"locus YGL173C, strain kem1, stronger effect = lower value",1.02
same,normalized growth,"locus YGL227W, strain vid30, stronger effect = lower value",1.04
same,normalized growth,"locus YGL240W, strain doc1, stronger effect = lower value",1.04
same,normalized growth,"locus YGL253W, strain hxk2, stronger effect = lower value",1.01
same,normalized growth,"locus YHR013C, strain ard1, stronger effect = lower value",0.975
same,normalized growth,"locus YHR027C, strain rpn1, stronger effect = lower value",0.985
same,normalized growth,"locus YHR030C, strain SLT2, stronger effect = lower value",1.04
same,normalized growth,"locus YHR079C, strain IRE1, stronger effect = lower value",1.03
same,normalized growth,"locus YHR142W, strain chs7, stronger effect = lower value",1
same,normalized growth,"locus YJL092W, strain hpr5, stronger effect = lower value",1.04
same,normalized growth,"locus YJL095W, strain BCK1 (second series), stronger effect = lower value",1.01
same,normalized growth,"locus YJL095W, strain BCK1, stronger effect = lower value",0.967
same,normalized growth,"locus YJL115W, strain asf1, stronger effect = lower value",1.05
same,normalized growth,"locus YJL129C, strain trk1, stronger effect = lower value",1.02
same,normalized growth,"locus YJL154C, strain vps35, stronger effect = lower value",1.04
same,normalized growth,"locus YJL164C, strain tpk1, stronger effect = lower value",0.95
same,normalized growth,"locus YJL166W, strain qcr8, stronger effect = lower value",1
same,normalized growth,"locus YJL187C, strain SWE1, stronger effect = lower value",1.02
same,normalized growth,"locus YJR066W, strain TOR1, stronger effect = lower value",0.973
same,normalized growth,"locus YKL160W, strain elf1, stronger effect = lower value",0.993
same,normalized growth,"locus YKR026C, strain gcn3, stronger effect = lower value",1.05
same,normalized growth,"locus YKR091W, strain srl3, stronger effect = lower value",1.03
same,normalized growth,"locus YLL001W, strain dnm1, stronger effect = lower value",1.01
same,normalized growth,"locus YLL026W, stronger effect = lower value",1.02
same,normalized growth,"locus YLL041C, strain sdh2, stronger effect = lower value",1.02
same,normalized growth,"locus YLR027C, strain aat2, stronger effect = lower value",0.996
same,normalized growth,"locus YLR113W, strain HOG1, stronger effect = lower value",0.932
same,normalized growth,"locus YLR221C, strain rsa3, stronger effect = lower value",0.966
same,normalized growth,"locus YLR258W, strain gsy2, stronger effect = lower value",1.01
same,normalized growth,"locus YLR262C, strain YPT6 (second series), stronger effect = lower value",0.907
same,normalized growth,"locus YLR320W, strain mms22, stronger effect = lower value",0.966
same,normalized growth,"locus YLR342W, strain FKS1, stronger effect = lower value",0.997
same,normalized growth,"locus YLR357W, strain rsc2, stronger effect = lower value",0.994
same,normalized growth,"locus YLR370C, strain arc18, stronger effect = lower value",1.03
same,normalized growth,"locus YLR384C, strain iki3, stronger effect = lower value",1.02
same,normalized growth,"locus YML120C, strain ndi1, stronger effect = lower value",1.02
same,normalized growth,"locus YMR058W, strain fet3, stronger effect = lower value",0.917
same,normalized growth,"locus YMR125W, strain sto1, stronger effect = lower value",1.05
same,normalized growth,"locus YMR129W, stronger effect = lower value",1.03
same,normalized growth,"locus YMR205C, strain PFK2, stronger effect = lower value",1.01
same,normalized growth,"locus YMR231W, strain pep5, stronger effect = lower value",1.03
same,normalized growth,"locus YNL071W, strain lat1, stronger effect = lower value",1.02
same,normalized growth,"locus YNL183C, strain NPR1, stronger effect = lower value",0.893
same,normalized growth,"locus YNL209W, strain ssb2, stronger effect = lower value",0.937
same,normalized growth,"locus YNL248C, strain rpa49, stronger effect = lower value",1.05
same,normalized growth,"locus YNL322C, strain KRE1 (second series), stronger effect = lower value",1.04
same,normalized growth,"locus YNR049C, strain mso1, stronger effect = lower value",1.03
same,normalized growth,"locus YOR001W, strain rrp6, stronger effect = lower value",1.01
same,normalized growth,"locus YOR070C, strain gyp1, stronger effect = lower value",0.997
same,normalized growth,"locus YOR080W, strain dia2, stronger effect = lower value",1.04
same,normalized growth,"locus YOR083W, strain WHI5, stronger effect = lower value",0.962
same,normalized growth,"locus YOR106W, strain vam3, stronger effect = lower value",0.944
same,normalized growth,"locus YOR231W, strain MKK1, stronger effect = lower value",1.03
same,normalized growth,"locus YOR265W, strain rbl2, stronger effect = lower value",1.01
same,normalized growth,"locus YOR270C, strain vph1, stronger effect = lower value",1.03
same,normalized growth,"locus YOR290C, strain snf2, stronger effect = lower value",0.961
same,normalized growth,"locus YPL051W, strain arl3, stronger effect = lower value",0.916
same,normalized growth,"locus YPL078C, strain atp4, stronger effect = lower value",1.03
same,normalized growth,"locus YPL106C, strain sse1, stronger effect = lower value",0.983
same,normalized growth,"locus YPL240C, strain hsp82, stronger effect = lower value",1.02
same,normalized growth,"locus YPL256C, strain CLN2, stronger effect = lower value",1.01
